From PubChem
M1 ag parental = counter-screen for M1 agonists: effect in parental CHO-K1 cells; Fluo-8 calcium fluorescence; scaled to maximal ATP response, vehicle zero; activation, % at 3 µM; 360,000 tested, 0.48% active; AID 602248; in the data active = activation above about 15%;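 note: untransfected CHO-K1 host cells lacking M1 receptor as counterscreen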
M1 antag = blocks human M1 muscarinic receptor; P11229; CHO-K1 hM1, Fluo-8 calcium fluorescence, ACh EC80 antagonist; inhibition, % at 3 µM; 360,000 tested, 1.3% active; AID 588852;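 active = percent inhibition above its own plate's cutoff, namely the mean of that plate's compound wells plus 3 SD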;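 note: peak over basal fluorescence ratio during 140 s after agonist addition; 0% = ACh EC80 plus DMSO and 100% = DMSO alone without agonist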
Target sequence (P11229 whole entry, looked up): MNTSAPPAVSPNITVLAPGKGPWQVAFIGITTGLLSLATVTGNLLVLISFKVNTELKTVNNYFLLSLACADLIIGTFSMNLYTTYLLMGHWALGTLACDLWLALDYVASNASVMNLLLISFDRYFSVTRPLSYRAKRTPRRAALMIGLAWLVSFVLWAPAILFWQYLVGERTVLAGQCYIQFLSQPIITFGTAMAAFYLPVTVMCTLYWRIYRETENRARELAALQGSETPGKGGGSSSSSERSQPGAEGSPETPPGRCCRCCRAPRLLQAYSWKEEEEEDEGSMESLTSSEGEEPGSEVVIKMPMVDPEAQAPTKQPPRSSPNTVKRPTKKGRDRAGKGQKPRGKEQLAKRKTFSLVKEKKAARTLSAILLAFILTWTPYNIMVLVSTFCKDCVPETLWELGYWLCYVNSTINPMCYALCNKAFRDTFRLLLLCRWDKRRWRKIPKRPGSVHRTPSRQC
CHRM1 agonist = agonists of human M1 muscarinic receptor; P11229; CHO-K1 hM1, Fluo-8 calcium fluorescence, agonist mode; 0% DMSO, 100% acetylcholine EC100; activation, % at 3 µM; 360,000 tested, 0.33% active;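 active = activation above the run's mean compound activation plus 3 SD, cut at about 16% in these data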;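 note: peak over basal fluorescence ratio within a 140 s kinetic read after compound addition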
CHO-K1 Ca antag = M1 antagonist counterscreen hit in parental CHO-K1 cells; inhibition, % at 3 µM; ATP-induced calcium, Fluo-8 fluorescence; 360,000 tested, 0.6% active;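 active = inhibition above a per-plate cutoff, the plate's mean sample inhibition plus 3 SD, cut at about 24% in these data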;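 note: 0% = DMSO plus EC80 ATP and 100% = DMSO alone without ATP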
M1 PAM parental = M1 PAM counterscreen hit in parental CHO-K1 cells | ATP EC20, Fluo-8 calcium fluorescence; 0% at ATP EC20, 100% at ATP max | activation, % at 3 µM | 360,000 tested, 0.02% active;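 active = activation above the run cutoff, the mean activation of all test compounds plus 3 SD, cut at about 40% in these data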;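 note: peak over basal fluorescence ratio in a 140 s read after ATP addition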
M1 PAM = human CHRM1 positive allosteric modulation; CHO-K1 hM1, Fluo-8 calcium fluorescence, ACh EC20; 0% = ACh EC20, 100% = maximal ACh; activation, % at 3 µM; 360,000 tested, 0.088% active; AID 588819; in the data active = activation above about 19%, passing the limit was not always enough
* hit, by the source's call; x = no result shown. This is a sample that favours compounds with a hit; in the whole collection about 2.4% have one here.

SMILES	M1 ag parental	M1 antag	CHRM1 agonist	CHO-K1 Ca antag	M1 PAM parental	M1 PAM
CC(C)(CN1CCN(C(c2ccccc2)c2ccccc2)CC1)NS(=O)(=O)c1ccccc1	0.6	-8.4	-7.4	-35.5	2.9	-16.9
O=C(Nc1ccccc1-c1ccccc1)NC1CCN(CC(=O)N2CCOCC2)CC1	0.3	35.2*	-5.7	-13.6	15.5	-16.5
Cc1ccc(-c2c3c(=O)n(C)c(=O)n(C)c3cn2Cc2ccccc2)cc1	3.7	-8.2	-6.0	-5.5	19.4	10.1
CC(C)NC(=O)OCc1c(COC(=O)NC(C)C)c([N+](=O)[O-])n2c1CCC2	-0.5	-0.1	-5.1	-1.9	0.4	1.7
CC(C)(C)OC(=O)N1CCc2onc(-c3ccc(N)cc3)c2C1=O	1.1	-2.2	-3.6	-11.7	23.2	0.4
CC(C)(C)OC(=O)NCc1ccc(CNC(=O)c2[nH]cnc2C(=O)NC2CCN(C(=O)OC(C)(C)C)CC2)cc1	2.7	34.5*	4.0	-10.1	11.8	-18.6
CCc1cc(C(=O)Nc2cc(Cl)ccc2N2CCN(C)CC2)sc1C	0.3	-10.8	0.4	27.6*	-19.9	11.0
CCOC(=O)N1CCC(NCCNC(=O)c2ccco2)CC1	0.5	21.0	-2.3	-2.5	-6.5	-7.3
CCN(CC)C1CCN(C(=O)c2ccc(OC3CCN(CCc4ccccc4)CC3)cc2)C1 (stereo not given)	1.2	62.5*	-6.5	-16.7	8.0	-22.4
CCN(CC)CC#CC(OC)(c1ccccc1)c1ccccc1	-0.5	100.1*	-15.8	-3.3	-0.9	-37.7
C[C@@]12C(=O)Nc3cc(Cl)ccc3C(=O)N1[C@H]1c3ccccc3OC[C@@H]1[C@@H]2c1ccccc1	-0.1	33.5*	-4.5	2.8	-14.5	-23.9
C[C@@H]1CN([C@@H](C)CO)C(=O)CCCn2cc(nn2)CO[C@H]1CN(C)S(=O)(=O)c1ccc2ccccc2c1	-0.3	9.6	-10.0	12.9	-9.4	-6.5
CC(=O)N1c2ccc(S(=O)(=O)N3CCC(C(=O)Nc4cccc(C(F)(F)F)c4)CC3)cc2CC1C (stereo not given)	8.5	14.4	0.9	31.9*	-10.5	-2.3
C[C@@H]1CN([C@H](C)CO)C(=O)CCCn2cc(nn2)CO[C@H]1CN(C)S(=O)(=O)c1ccc(-c2ccccc2)cc1	0.0	-9.6	-8.6	-10.7	15.7	9.1
CNc1cccc(-c2c(OC)cccc2OC)n1	1.8	-2.8	-8.7	-8.8	19.7	-1.7
Cc1cccc(C)c1NC(=O)CN1CCN(C(=O)CN2C(=O)NC3(CCCCC3C)C2=O)CC1 (stereo not given)	0.1	-27.8	3.6	-10.4	-13.1	28.5*
CN(C)C(C)(C)/C=C/C(O)(c1ccccc1)c1ccccc1	3.2	100.0*	-7.9	-9.0	-0.7	-25.9
CC(C)(O)c1[nH]c2cc(F)ccc2c1C(C)(C)O	-0.2	-8.7	-5.4	-0.6	-0.7	9.2
C#CC[N+]1(CC#Cc2cccc(C)c2)CCCCC1	1.0	4.0	-13.4	-12.4	23.4	-0.5
COc1cc(CCC(=O)OCC(=O)Nc2sccc2C(N)=O)cc(OC)c1OC	14.0	36.9*	0.6	38.9*	-16.3	-15.5
COc1ccc(N=C2C(=O)Nc3ccc(C)c(Br)c32)cc1	-0.7	6.9	-5.4	25.8*	-20.9	-2.1
COc1c(Cl)cnn(-c2ccc(Cl)c(Cl)c2)c1=O	16.8*	-7.3	-12.9	-5.9	25.7	15.4
CC(C)(C)N(CC#CCC1(O)c2ccccc2-c2ccccc21)CCO	-0.2	5.1	-14.5	-7.5	16.1	-20.1
CC(=O)n1cc([C@H]2C=C(C(=O)NCc3ccccc3)O[C@@H](OCc3ccc(CO)cc3)C2)c2ccccc21	5.4	12.0	-5.5	-10.7	12.4	-7.6
CCCN1C2CCCC1CC(NC(=O)c1ccccc1Br)C2 (stereo not given)	-0.1	47.0*	-8.7	0.1	-8.3	-20.9
SMILES	M1 ag parental	M1 antag	CHRM1 agonist	CHO-K1 Ca antag	M1 PAM parental	M1 PAM
O=C(Nc1cccc(CNCCc2c[nH]c3ccccc23)c1)c1ccccc1Cl	26.8*	-1.7	-2.5	3.3	3.9	1.4
O=C(COC(=O)c1c2c(nc3ccccc13)/C(=C\c1cccs1)CCC2)Nc1ccccc1	2.1	31.7*	-2.7	4.7	18.1	-13.2
COc1ccc(C(=O)Nc2cccc(-c3csc(C)n3)c2)cc1S(=O)(=O)N1CCCC1	7.7	35.5*	-3.3	1.5	-10.4	-14.0
O=[N+]([O-])c1c(Nc2ccc(O)cc2)cc(Cl)c2nonc12	-1.5	41.5*	-11.7	44.5*	-3.1	-14.8
CC(C)N1C(=O)N(c2cccc(Cl)c2)C(C)(O)CC1(C)C (stereo not given)	-0.6	-9.7	-5.0	-14.6	1.4	-3.8
O=C(Cc1cccc2ccccc12)N/N=C/c1ccncc1	25.7*	-8.8	-3.7	1.2	6.4	5.8
